Only some compounds are listed: those with a hit (about 4.5% of all), similar ones and a draw of the others.
DAX1 inh-1: inhibitors of human orphan nuclear receptor DAX1 (NR0B1). HEK293 Gal4-DAX1 luciferase reporter, luminescence. inhibition, % at 6.75 µM. 340,000 tested, 0.99% active. AID 504766;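 active = inhibition above the mean over all tested compounds plus 3 SD, cut at about 4.2% in these data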;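 also: 0% = DAX1-transfected cells with DMSO and 100% = empty-vector control cells with DMSO; inhibition shows as a rise in luminescence from relieved DAX1 repression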
Target sequence (P51843 207-470 limits assumed): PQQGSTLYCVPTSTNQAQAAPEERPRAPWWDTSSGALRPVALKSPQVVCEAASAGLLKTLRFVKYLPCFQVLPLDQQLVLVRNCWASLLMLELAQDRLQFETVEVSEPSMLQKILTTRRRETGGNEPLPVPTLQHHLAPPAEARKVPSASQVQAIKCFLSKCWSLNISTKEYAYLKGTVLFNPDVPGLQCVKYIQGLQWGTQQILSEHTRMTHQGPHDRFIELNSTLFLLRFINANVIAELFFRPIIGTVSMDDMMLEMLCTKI
GAA850 FXN act: frataxin GAA850 promoter activation; HEK293 lucGAA850 FXN promoter luciferase reporter, 24 h; percent of 10 µM SAHA response; activation, % at 6 µM; 360,000 tested, 0.56% active; AID 540364;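 active = activation above the average of all compounds screened plus 3 SD, cutoff fixed separately per campaign, cut at about 7.5% in these data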;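 also: 0% = DMSO wells and 100% = 10 µM SAHA wells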
hgDAF-12 ag: agonists of H. glycines DAF-12 nuclear receptor; HEK293 GAL4-hgDAF12 UAS-luciferase reporter, agonist luminescence; normalized to butyrate control; activation, % at 6.8 µM; 370,000 tested, 1.8% active;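 active = activation above a cutoff set at the mean of all screened compounds plus 3 SD, cut at about 10% in these data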;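 also: 0% = DMSO wells and 100% = sodium butyrate wells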
ssDAF-12 act: activators of S. stercoralis DAF-12 nuclear receptor; HEK293 ssDAF-12/GRIP1 lit1-tk-luc reporter, luminescence; % of 3 µM dafachronic acid response; activation, % at 6.8 µM; 370,000 tested, 1% active;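 active = activation above the mean over all tested compounds plus 3 SD, cut at about 0.9% in these data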;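 also: 0% = DMSO-only wells and 100% = 3 µM delta7-dafachronic acid wells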
DAX1 inh-2: blocks DAX1 repression of SF-1 activated StAR promoter; inhibition, % at 6.8 µM; AID 652010; HEK293T StAR-luciferase reporter, SF-1/DAX-1 repression relief; 370,000 tested, 1.1% active;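 active = inhibition above the mean over all tested compounds plus 3 SD, cut at about 3.6% in these data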;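 also: 0% = DAX-1 cells with DMSO and 100% = cells lacking DAX-1 with DMSO; higher inhibition means more luminescence from relief of DAX-1 repression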
hcDAF-12 act: activates DAF-12 receptor from parasite H. contortus; HEK293 hcDAF-12 lit1-tk-luc reporter, luminescence; 0% DMSO, 100% Δ7-dafachronic acid; AID 652067; 370,000 tested, 1.4% active; activation, % at 6.8 µM;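 active = activation above the mean of all tested compounds plus 3 SD, cut at about 5.5% in these data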;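 also: 100% = response to 3 µM Δ7-dafachronic acid high control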
LXR ag: LXR-beta agonism as hcDAF-12 counter-screen. activation, % at 6.8 µM. HEK293 Gal4-LXR tk-luc reporter, luminescence, 24 h; normalized: DMSO 0%, positive control 100%. AID 743027. shares compounds with hcDAF-12 act. 3,400 tested, under 10 active;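 active = mean percent activation of the reporter above a cutoff set as the average over tested compounds plus their standard deviation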
hcDAF12 ag: hcDAF-12 agonism, confirmation assay. shares compounds with hcDAF-12 act. HEK293 hcDAF-12 lit1-tk-luc reporter, luminescence; % of Δ7-dafachronic acid response. activation, % at 6.8 µM. 3,400 tested, 61% active;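 active = mean activation across triplicate tests above the threshold derived from the earlier primary screen, cut at about 5.5% in these data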;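 also: 0% = DMSO only wells and 100% = 3 µM Δ7-dafachronic acid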
Numbers without * were called inactive; . = not tested or not shown.

SMILES	DAX1 inh-1	GAA850 FXN act	hgDAF-12 ag	ssDAF-12 act	DAX1 inh-2	hcDAF-12 act	LXR ag	hcDAF12 ag
Cc1cc(NC(=O)CSc2c(C)[nH]c3ccccc23)no1	2	0	4	1.1*	1	6.8*	0	1
O=C(CC(=O)c1c(F)cccc1Cl)c1ccccc1O	2	-1	7	0	0	9.1*	0	6.9*
CC1=NN(C(N)=S)C(=O)C1N=Nc1ccc(C)cc1C (stereo not given)	.	.	11*	1.2*	1	12*	1	13*
O=C(NCCc1c[nH]c2ccccc12)OCc1cn(-c2ccccc2Cl)nn1	.	.	-4	0	-1	-2	.	.
CC1=NN(c2ccc(C)cc2)C(=O)/C1=C\c1ccc(Br)s1	0	3	0	0	0	9.5*	0	5
COC(=O)c1sc(NC(=O)c2oc3ccccc3c2C)nc1C	0	3	8	1	1	8.2*	1	5
CC(=O)c1cccc(NC(=O)c2ccoc2C)c1	0	2	-3	-1	0	-1	.	.
Fc1cccc(-c2nnn3c2nc(Cl)c2ccccc23)c1	4	4	12*	1	1	8.3*	0	6.4*
Cc1ccc(-c2c(NC(=O)C3CC3)nc3ncccn23)cc1	.	.	3	-2	1	-1	.	.
CC(C)Cn1c(C(C)C)nc([N+](=O)[O-])c1S(=O)(=O)c1ccc(F)cc1	-3	-1	1	-2	-1	-2	.	.
OCCNc1nc(Nc2ccccc2C(F)(F)F)nc(N2CCCC2)n1	2	1	-1	-1	-1	-1	.	.
Cc1c(/C=N\NC(=O)c2c[nH]c3ccccc23)cnn1C	0	3	1	1.7*	1	9.4*	0	2
O=C(/C=C/c1c(F)cccc1Cl)Nc1cccnc1	3	3	11*	1	1	7.1*	1	6.8*
C#CCSc1nnnn1-c1ccc(Br)c(C)c1	-1	-2	4	0	0	10*	0	5
Cc1ccc(-c2nc3n(n2)Cc2ccccc2-3)cc1	-3	-5	8	2.4*	3	16*	2	20*
O=C(CN(CCc1ccccc1)S(=O)(=O)c1cccs1)N1CCOCC1	.	.	2	-1	0	0	.	.
CCn1c(Cc2cccs2)nnc1SCC(=O)c1ccc(Cl)cc1	.	.	-1	0	1	-3	.	.
CCOC(=O)CNC(=O)N(C)[C@H]1C[C@H]2c3[nH]c4c(-c5cccc(C)c5)cccc4c3CCN2C(=O)[C@H]1[C@H](C)O	.	.	-4	-2	0	-1	.	.
O=C(O)c1cc(-c2c[nH]c3ccccc23)nc2ccc3ccccc3c12	0	3	4	0	0	9.1*	0	5.8*
Cc1cc(SCC(=O)c2cccs2)nc2c(C)cccc12	1	3	3	-1	0	6.8*	0	3
CCc1ccc(N2Cc3ccccc3C2)cc1	3	4	29*	1	3	6.9*	1	7.7*
COc1ccc(OC)c(CN2C(=O)c3ccnn3CC2(C)c2nnnn2C2CCCC2)c1 (stereo not given)	.	.	0	0	1	-1	.	.
CCN(CC)c1ccc(C2=NNC(=O)CC2C)cc1[N+](=O)[O-] (stereo not given)	1	6	1	-1	-1	-2	.	.
Cc1cc(C)c2nc(/N=C(\N)NC(=O)c3ccccc3)nc(C)c2c1	2	3	5	0	1	6.9*	0	2
NS(=O)(=O)c1ccc(N/C=C/C(=O)c2ccc(Br)cc2)cc1	0	3	9	0	1	4	.	.
SMILES	DAX1 inh-1	GAA850 FXN act	hgDAF-12 ag	ssDAF-12 act	DAX1 inh-2	hcDAF-12 act	LXR ag	hcDAF12 ag
CN(CC#Cc1ccccc1)C(N)=NC(=O)/C=C/c1ccccc1	.	.	-3	-2	0	-2	.	.
O=C(N/N=C/c1c[nH]c2ccccc12)c1ccc(Cl)cc1	2	2	7	1	1	3	.	.
Cc1ccc(OC(=O)N2CCOCC2)cc1	0	4	4	-1	0	-1	.	.
O=C(NC1C(=O)NNC1c1ccccc1)c1ccc(F)cc1 (stereo not given)	1	0	-2	-1	1	0	.	.
O=C(CCNC(=O)c1ccc([N+](=O)[O-])cc1)NCCc1ccccc1	1	2	0	-1	0	-2	.	.
COC(=O)[C@@]1(C)[C@H]2C(=O)N(Cc3ccccc3)C(=O)[C@H]2[C@H]2CN=C(SCC(=O)c3ccccc3)N21	-1	3	0	0	-1	0	.	.
Clc1ccccc1C1SCC2Nc3ccccc3CN21 (stereo not given)	1	5	5	0	1	7.1*	0	7.1*
Clc1ccc(/C=C/c2ncc3ccccn23)cc1	2	6	11*	1.6*	3	11*	1	5
c1cn2c(-c3ccc(N4CCOCC4)cc3)cncc2n1	.	1	5	-1	1	0	.	.
Cc1nc(NC(=O)c2cccs2)ccc1Br	1	6	19*	1.6*	2	9.8*	1	11*
CN(C)Cc1c(C(=O)Nc2ccccc2)[nH]c2ccccc12	1	3	9	1	2	7.1*	0	1
Cn1c(CNc2ccc(Cl)cc2)nc2ccccc21	2	3	13*	2.9*	4.3*	16*	1	11*
CC(C)N(Cc1cn(Cc2ccccc2)nn1)S(=O)(=O)c1ccccc1Br	.	.	0	-2	-1	2	.	.
COc1ccc(CNC(=O)Cc2c(C(=O)O)[nH]c3ccccc23)cc1	1	-1	0	1	0	0	.	.

Compound activity (PubChem BioAssay)
